{"source": "PubChem BioAssay (NCI)", "note": "“And” between values parts separate entries of the source, which are not always exact repeats. Equal entries are not always repeated. The panel holds about 83,000 compounds, 20% with a hit somewhere; the sample as a whole holds those more often.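 Method: cells in 96-well plates; compound added at one concentration; 48 h incubation; percent growth measured; values under 10 scored active.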 The source made the active and inactive calls.", "data": [{"tested_on": "HL-60(TB) leukemia", "test": "NCI-60 one-dose screen, 48 h (100 = growth as untreated, 0 = no growth, -100 = all killed)", "conditions": "10 µM unless noted", "values": [{"smiles": "COC(=O)[C@H](CC(C)C)NC(=O)NC(=O)NC(=O)CI", "growth": "50.7% (inactive)"}, {"smiles": "CCCCCCNc1cc(C)nc2ccc(OC)cc12", "growth": "63.3% (inactive)"}, {"smiles": "CS(=O)(=O)Nc1cc(-c2ccc3ncnc(Nc4ccc5c(cnn5Cc5ccccn5)c4)c3c2)cnc1Cl", "growth": "56.5% (inactive)"}, {"smiles": "O=C(O)/C=C/C=C/c1ccccc1", "growth": "106% (inactive) and 112% (inactive)"}, {"smiles": "CCCC1=NNC(=O)C1", "growth": "95.6% (inactive)"}, {"smiles": "CC(O)(CC(=O)CC(=O)c1ccccc1)c1ccccc1", "note": "(configuration not stated)", "growth": "101% (inactive) and 90.1% (inactive)"}, {"smiles": "c1ccc(-c2nc(N3CCNCC3)c3nc(-c4ccccc4)oc3n2)cc1", "growth": "-49.6% (active)"}, {"smiles": "COc1cccc([C@H]2c3[nH]c4ccccc4c3C[C@H]3C(=O)N(CCCCCCC(=O)NO)CC(=O)N23)c1", "growth": "31% (inactive)"}, {"smiles": "COC(=O)C1=C(C(=O)ONCCN(C)C)C2C=CC1(C(Cc1ccccc1)Nc1ccc(F)cc1)O2", "note": "(configuration not stated)", "growth": "35.8% (inactive)"}, {"smiles": "Cc1ccc(S(=O)(=O)Nc2nc3ccccc3nc2Nc2ccc3nsnc3c2)cc1", "growth": "45.4% (inactive) and 37.2% (inactive)"}, {"smiles": "O=C1CCCN1C(O)CCN(Cc1ccccc1)Cc1ccc(Cl)cc1", "note": "(configuration not stated)", "growth": "96.4% (inactive)"}, {"smiles": "CC(=O)Nc1ccc(S(=O)(=O)Nc2cccc(-c3nc(-c4ccc(NC(=O)c5cccnc5)cc4Cl)no3)c2)cc1", "growth": "24% (inactive)"}, {"smiles": "CC[C@H](C)C(=O)O[C@H]1CCC=C2C=C[C@H](C)C(CCC3C[C@@H](O)CC(=O)O3)[C@H]21", "note": "(some centres not stated)", "growth": "97.8% (inactive)"}, {"smiles": "Nc1n[nH]c(-c2cc(Cl)ccc2O)c1-c1ccccc1", "growth": "69.8% (inactive)"}, {"smiles": "Cc1c(Cc2ccccc2)c(=O)oc2c(C)c(OCc3n[nH]c(=S)o3)ccc12", "growth": "69.7% (inactive)"}, {"smiles": "C[C@@H](NC(=O)[C@@H](CC(=O)N1CCC(N2CCCCC2)CC1)N1C(=O)[C@@H](N2C(=O)OC[C@@H]2c2ccccc2)[C@H]1/C=C/c1cccc(Cl)c1)c1ccccc1", "growth": "66.3% (inactive)"}, {"smiles": "N#Cc1c(N)nc(N)nc1Nc1ccc(Br)cc1", "growth": "93.3% (inactive)"}, {"smiles": "O=C(NC(Cc1cn(Cc2ccccc2)cn1)C(=O)O)OCC1c2ccccc2-c2ccccc21", "note": "(configuration not stated)", "growth": "87.4% (inactive)"}, {"smiles": "CCC(=O)Oc1ccc(/C(=C(/C)Cc2cccc(OC)c2)c2ccc(OCCN(C)C)cc2)cc1", "growth": "91.3% (inactive)"}, {"smiles": "CN(O)c1nc(N(C)O)nc(N2CCOCC2)n1", "growth": "21.5% (inactive)"}, {"smiles": "O=C(O)[C@@H]1c2ccccc2-c2ccccc2[C@H]1C(=O)O", "growth": "91.3% (inactive)"}, {"smiles": "O=C1c2cc3c(cc2-c2c1c1ccc(Cl)cc1c(=O)n2CCCNCCO)OCO3", "growth": "-64% (active)"}, {"smiles": "C=C(CN1CCc2c([nH]c3ccccc23)C1)c1ccc(C(=O)Nc2ccon2)cc1", "growth": "99% (inactive)"}, {"smiles": "C=C(C)[C@@H]1CC[C@]2(CO)CC[C@]3(C)[C@H](CC[C@@H]4[C@@]5(C)CC[C@H](NCO)C(C)(C)[C@@H]5CC[C@]43C)[C@@H]12", "growth": "-52% (active)"}, {"smiles": "N=C(N)c1ccc(-c2ccc(-c3cc(F)cc(F)c3)o2)nc1", "growth": "97.7% (inactive)"}, {"smiles": "COC(=O)c1ccccc1Br", "growth": "76.5% (inactive)"}, {"smiles": "COc1ccc2[nH]cc(/C=C3\\C(=O)Nc4ccccc43)c2c1", "growth": "-31.7% (active)"}]}]}
